Assay outcomes deposited in PubChem BioAssay by National Center for Advancing Translational Sciences (NCATS).
Only some compounds are listed: those with a hit (about 15% of all), similar ones and a draw of the others.
HCV inh: qHTS Assay for Inhibitors of Hepatitis C Virus (HCV) | AID 651820, 2012 | Huh7.5.1 HCVcc-Cre infection, luciferase reporter, 44 h | 3.4% of 340,000 active | Potency, µM (doses to about 41.8 µM), hits mostly inhibitors
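Antiviral activity was scored by luciferase reporter output from cells infected with HCVcc-Cre (~0.5 moi) in presence of compound, 44 h infection period, cells seeded 1,000/well 4 h prior.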
Pf growth 96h: Primary qHTS for delayed death inhibitors of the malarial parasite plastid, 96 hour incubation | P. falciparum luciferase reporter growth, 96 h | Potency, µM (top dose mostly 28.7 µM), most hits filed as inhibitors | 6.9% of 320,000 active
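Parasite growth measured via integrated firefly luciferase reporter in P. falciparum. Infected erythrocytes at 2% hematocrit, 0.05% parasitemia final were treated 96 hours at 37 C under 5% CO2, and luminescence was read.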
HCMV inh: qHTS Assay for inhibitors of the human cytomegalovirus (HCMV) | HFF cells, HCMV-luciferase reporter, 72 h; stronger effect = lower value | activity change, negative = inhibition, % at 57.5 µM | 4.5% of 410,000 active; in the data active means activity change below about -60%; inconclusive means no clear call, values can overlap the other calls; inactive means above about -39%
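Two-dose cell screen: HFF monolayers treated with compounds and infected with luciferase-expressing HCMV at 1 PFU/cell, 72 h at 37C, then lysed for luciferase measurement.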
Pf growth 48h: Primary qHTS for delayed death inhibitors of the malarial parasite plastid, 48 hour incubation. P. falciparum luciferase growth in erythrocytes, 48 h. Potency, µM (highest dose often 28.7 µM), usual class: inhibitors. 5.9% of 310,000 active. AID 504832, 2011
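First compound was added to culture medium, then infected red cells at 0.1% parasitemia and 2% hematocrit (final). After incubation at 37 C under 5% CO2, luciferase detection reagent was dispensed and light output recorded.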
Sm TGR block: qHTS Assay for the Inhibitors of Schistosoma Mansoni Peroxiredoxins; Potency, µM (highest dose often 114 µM), most hits filed as inhibitors; 3% of 360,000 active; purified TGR, DTNB reduction, TNB absorbance 405 nm; Schistosoma mansoni thioredoxin glutathione reductase (TGR), Q962Y6; further: nearly all actives have a fitted effect of over 60% in size
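First, TGR (20 nM dispensed) and NADPH were mixed with compound. Second, a 15 min room-temperature incubation followed. Third, further NADPH and then DTNB were added to start the reaction. Finally, TNB absorbance was monitored kinetically.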
SARS PLP yeast: qHTS of Yeast-based Assay for SARS-CoV PLP | S. cerevisiae expressing SARS-CoV PLpro, growth rescue | Potency, µM (highest dose often 32.9 µM), most hits filed as activators | 0.19% of 330,000 active; calls by dose curve; further: nearly all actives have a fitted effect of over 55% in size
A number is an active result; [ ] = remark or other dose. Unless noted, the call rests on the fitted dose curve; in most records, active means well fitted curve in the direction sought with a large enough effect; inconclusive means small, poorly fitted or top-dose-only effect, or another doubt; inactive means no such curve, though single readings can be large; an effect the other way counts as inactive or inconclusive.

How did Cc1ccc(NC(=O)c2ccc(Cl)c(S(=O)(=O)N3CCCCC3)c2)nc1 do in these assays?
HCV inh: inconclusive; Pf growth 96h: 10µM; HCMV inh: inconclusive; Pf growth 48h: 9.3µM; Sm TGR block: inactive; SARS PLP yeast: inactive

Results for O=C(Nc1ccccc1C(F)(F)F)N[C@H]1CC[C@@]23CCCN2C(=O)CCC[C@H]3C1Cc1ccccc1 (stereo partly specified) ?
HCMV inh: inactive

What do the screens show for `Cc1ccccc1-n1cc(CNC(=O)CCc2nnc(CCc3ccccc3)o2)cn1`?
HCV inh: inactive; Pf growth 96h: inactive; HCMV inh: inactive; Pf growth 48h: inactive; Sm TGR block: inactive; SARS PLP yeast: inactive

What do the screens show for `CCOC(=O)N1CCC(N2C(=O)c3ccccc3C2Nc2ccccc2)CC1` (stereo unspecified)?
HCV inh: inactive; Pf growth 96h: inconclusive; HCMV inh: inactive; Sm TGR block: inactive; SARS PLP yeast: inactive

How did CCOC(=O)c1nnn(-c2nonc2-n2cccc2)c1CCl do in these assays?
HCV inh: inactive; HCMV inh: inconclusive; Pf growth 48h: inconclusive; Sm TGR block: 8.9µM; SARS PLP yeast: inactive

Results for Cc1cc(NC(=O)CSc2nc3c([nH]c4ccccc43)c(=O)n2-c2ccccc2F)no1 ?
HCV inh: inconclusive; Pf growth 96h: 13.1µM; HCMV inh: inactive; Pf growth 48h: 13.1µM; Sm TGR block: inactive; SARS PLP yeast: inactive

Results for CN(C(=O)c1cccc(NC(=O)Cc2ccc(NC(=O)C3CCCN(C(=O)CCc4ccccc4)C3)cc2)c1)C1CCC1 (stereo unspecified) ?
HCV inh: inactive[8.37 µM]; HCMV inh: inactive

What do the screens show for `Cc1c(N/C=C/C(=O)c2cccs2)c(=O)n(-c2ccccc2)n1C`?
HCV inh: inactive; Pf growth 96h: inactive; HCMV inh: inactive; Pf growth 48h: inconclusive; Sm TGR block: 44.7µM; SARS PLP yeast: inactive

What do the screens show for `CCCCOc1ccc(C2OC34CCCCC3C(C#N)(C#N)C2(C#N)C(=N)O4)cc1` (stereo unspecified)?
HCV inh: inactive; Pf growth 48h: inactive; Sm TGR block: inconclusive; SARS PLP yeast: inactive

Results for C=CCNC(=O)c1sc(=S)n(-c2ccc(C(=O)OCC)cc2)c1N ?
HCV inh: inactive; Pf growth 96h: 2.9µM; HCMV inh: inactive; Pf growth 48h: inactive; Sm TGR block: inactive; SARS PLP yeast: inactive

Results for O=C(Cn1c(=O)oc2ccccc21)N(Cc1ccccc1)C1CCS(=O)(=O)C1 (stereo unspecified) ?
HCV inh: inactive; Pf growth 96h: inactive; HCMV inh: -101; Sm TGR block: inactive[11.4 µM]; SARS PLP yeast: inactive

How did NC(=O)CC(NSc1ccccc1[N+](=O)[O-])C(=O)O (stereo unspecified) do in these assays?
HCV inh: inactive; Pf growth 96h: inactive; HCMV inh: inactive; Pf growth 48h: inactive; Sm TGR block: inactive; SARS PLP yeast: inactive

What do the screens show for `O=C(O)c1cccc(Nc2nc(-c3ccccc3)nc3ccccc23)c1`?
HCV inh: inactive; Pf growth 96h: inconclusive; HCMV inh: inactive; Pf growth 48h: inactive; Sm TGR block: inactive; SARS PLP yeast: inactive

What do the screens show for `Cc1ccc(S(=O)(=O)ON=C2CCN(S(=O)(=O)c3ccccc3)CC2)cc1`?
HCV inh: inactive; Pf growth 96h: inactive; HCMV inh: inactive; Pf growth 48h: inactive; Sm TGR block: inactive; SARS PLP yeast: inactive

What do the screens show for `OC1(C#CCN2CCCC2)CCCCC1`?
HCV inh: inactive; Pf growth 96h: inconclusive; HCMV inh: inactive; Pf growth 48h: inactive; Sm TGR block: inactive; SARS PLP yeast: inactive

What do the screens show for `O=c1cc(N2CCCCC2)c(-c2ccccc2)nn1Cc1c(Cl)cccc1Cl`?
HCV inh: inconclusive; Pf growth 96h: 10µM; HCMV inh: inconclusive; Pf growth 48h: inconclusive; Sm TGR block: inactive; SARS PLP yeast: inactive

Results for COc1cccc(Nc2nc(N)c([N+](=O)[O-])c(NCc3ccccc3)n2)c1 ?
HCV inh: inconclusive; Pf growth 96h: 12µM; HCMV inh: inconclusive; Pf growth 48h: 4.7µM; Sm TGR block: inactive; SARS PLP yeast: inactive

How did O=C1CCC[C@H]2[C@@H](Cc3ccccc3)[C@@H](NS(=O)(=O)c3cccs3)CC[C@]23CCCN13 do in these assays?
HCMV inh: inactive

What do the screens show for `CC(C)(O)C1C2OC(=O)C1[C@]1(O)C[C@H]3O[C@]34C(=O)O[C@H]2[C@]14C` (stereo partly specified) (tested in a mixture with another compound)?
Pf growth 96h: inactive; Pf growth 48h: inactive

What do the screens show for `Cc1ccc(-c2[nH]ncc2/C=N/n2c(COc3ccccc3C)nc3ccccc3c2=O)cc1`?
HCV inh: inconclusive; Pf growth 96h: inconclusive; HCMV inh: -89; Pf growth 48h: inconclusive; Sm TGR block: inactive; SARS PLP yeast: inactive
